Each structure is given as a SMILES string. The source made the active and inactive calls. No rule for the calls is given here.

This passage reports Potency results from PubChem BioAssay (NCATS).
Potency is read from the fitted curve at half-maximal effect.

The subject of the assay is HIV-1 nucleocapsid protein NCp7 (binding to TG oligonucleotide). Nature of the assay: HIV Nucleocapsid (AID 346).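 Also: potency is for inhibitors that block NC binding and lower polarization.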 The conditions noted are these: HIV-1 NC / fluorescein-TGTGTGTG probe, fluorescence polarization. Put shortly: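 HIV-1 NC (100 nM) binding to fluorescein-labelled ssDNA TG4xF (10 nM) in Hepes pH 7.5, 250mM NaCl, 1uM ZnCl2, TCEP and 2-mercaptoethanol; compounds pin-transferred, 1 hr room temperature, fluorescence polarization read on CCD imager.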
On to `O=c1c(-c2ccc(Cl)cc2)nc2cnc(Nc3ccccc3)nc2n1C[C@H]1CCCO1`, for which the Potency was 0.219 µM (active).

Regarding `COc1cccc(-c2cncnc2NCc2ccc(OC)cc2OC)c1`, the Potency was > 20 µM (inactive).

As to `CN(Cc1ccco1)c1ccnc(-c2ccoc2)n1`, the Potency was > 20 µM (inactive).

Consider `CC(=O)N1CCC2(CC1)CN(c1ccncc1)C2`, for which the Potency was > 20 µM (inactive).

In the case of `CN1CCN(c2ncncc2-c2ccc(N(C)C)cc2)CC1`, the Potency is > 20 µM (inactive).

For `COCCn1c(=O)c(-c2cccc(C#N)c2)nc2cnc(N(C)C)nc21`, the Potency was > 4 µM (inactive).

For `COCCn1c(=O)c(-c2cccc(C#N)c2)nc2cnc(OC)nc21`, the Potency was > 20 µM (inactive).

As for `CN(C)c1ccc(-c2nccc(NCc3cccs3)n2)cc1`, the Potency is > 20 µM (inactive).

Regarding `COc1ccc(NC(=O)N2CC[C@@]3(CCCN(C(=O)c4ccco4)C3)C2)cc1`, the Potency was > 20 µM (inactive).

Regarding `Cn1cc(-c2nc3cnc(N4CCNCC4)nc3n(Cc3ccc(F)cc3)c2=O)c2ccccc21`, the Potency was 20.8 µM (inactive).

As to `O=c1c(-c2cccc(F)c2)nc2cncnc2n1Cc1ccccc1Cl`, the Potency is > 20 µM (inactive).

Regarding `Cc1cccc(CNc2cc(-c3cccc(C#N)c3)ncn2)c1`, the Potency was > 20 µM (inactive).

Regarding `COCC(=O)N1CCC2(CC1)CCN(C(=O)NC(C)C)CC2`, the Potency was > 20 µM (inactive).

As for `COc1ccc(-n2c(=O)c(-c3cn(C)c4ccccc34)nc3cnc(N4CCOCC4)nc32)cc1`, the Potency was > 20 µM (inactive).

As for `COc1ccc(C(=O)N2CCC3(CCN(C)CC3)CC2)cc1`, the Potency is > 20 µM (inactive).

As to `COc1cccc(-c2ccc3ncnc(NCc4ccc(OC)cc4OC)c3c2)c1`, the Potency was > 20 µM (inactive).

Take `CCNc1ncc2nc(CCc3ccccc3)c(=O)n(Cc3cccc(OC)c3)c2n1`: the Potency was > 20 µM (inactive).

Regarding `COc1ccccc1CNc1cc(-c2ccccc2C(F)(F)F)ncn1`, the Potency is > 20 µM (inactive).

On to `N#CCCn1c(=O)cnc2cnc(Oc3cccc(Cl)c3)nc21`, for which the Potency was > 20 µM (inactive).

Turning to `O=C(c1cnccn1)N1CCC2(CC1)CN(c1ccccn1)C2`, the Potency was > 20 µM (inactive).

On to `CN1CCC2(CC1)CCN(C(=O)c1cccc(F)c1)CC2`, for which the Potency was > 20 µM (inactive).

On to `COc1cccc(-c2cncnc2NCCc2c[nH]c3ccc(OC)cc23)c1`, for which the Potency was > 20 µM (inactive).

In the case of `Cc1cccc(CNc2ccnc(-c3cccc(NS(C)(=O)=O)c3)n2)c1`, the Potency was > 20 µM (inactive).

With `CC(=O)N1CCC2(CC1)CCN(C(=O)Nc1cccc(C#N)c1)CC2`, the Potency is > 20 µM (inactive).

For the compound `N#Cc1cccc(-c2cc(NCc3cccs3)ncn2)c1`, the Potency was > 20 µM (inactive).

As for `CC(=O)N1CCC2(CCCN(C(c3ccccc3)c3ccccc3)C2)CC1`, the Potency was > 20 µM (inactive).

With `Cc1noc(C)c1-c1ccc2ncnc(NCCN3CCOCC3)c2c1`, the Potency was > 20 µM (inactive).

As to `N#Cc1cccc(-c2nc3cnc(N4CCOCC4)nc3n(C3CC3)c2=O)c1`, the Potency is > 20 µM (inactive).

As to `O=c1c(-c2ccccc2)nc2cnc(N3CCOCC3)nc2n1C1CC1`, the Potency is > 20 µM (inactive).

Regarding `COc1ccc(NC(=O)N2CCCC3(CCN(C(=O)c4csnn4)CC3)C2)cc1`, the Potency was > 20 µM (inactive).

With `CNc1nc(-c2ccccc2C(F)(F)F)nc2ccccc12`, the Potency was > 20 µM (inactive).

Take `N#CCCn1c(=O)c(-c2ccc(F)cc2)nc2cnc(N3CCOCC3)nc21`: the Potency was > 20 µM (inactive).

For the compound `CS(=O)(=O)Nc1cccc(-c2cc(NCc3ccccc3)ncn2)c1`, the Potency was > 20 µM (inactive).

On to `CN(C)c1ncc2nc(-c3cccc(C#N)c3)c(=O)n(CCC#N)c2n1`, for which the Potency was > 20 µM (inactive).

For `COc1ccc(-n2c(=O)c(CCc3ccccc3)nc3cncnc32)cc1`, the Potency was > 20 µM (inactive).

Regarding `COCCn1c(=O)c(-c2cccc(C#N)c2)nc2cnc(N3CCN(C)CC3)nc21`, the Potency is > 20 µM (inactive).

Take `COc1cccc(-c2ccc3ncnc(NCCNC(C)=O)c3c2)c1`: the Potency is > 20 µM (inactive).

Take `Cc1cnc(CNc2nc(-c3ccccc3Cl)nc3ccccc23)cn1`: the Potency is > 20 µM (inactive).

With `O=C(c1cc(C(F)(F)F)cc(C(F)(F)F)c1)N1CCC2(CC1)CN(c1ncccn1)C2`, the Potency is > 20 µM (inactive).

Consider `Cn1cc(-c2nc3cncnc3n(CCN)c2=O)c2ccccc21`, for which the Potency was > 20 µM (inactive).
